From PubChem BioAssay (NCI)
About 79,000 compounds went through this panel and 15% of them were active in at least one assay; those are over-represented in the sample as a whole. Activity calls are given as the source filed them. No stated cut-off is given here; in the data, active means growth inhibition above about 70%; inactive means the rest.

Experiments:
[1] = NCI Yeast Anticancer Drug Screen. Data for the rad52 strain (AID 147);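 further: 0% = growth of vehicle-treated control cultures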; conditions: S. cerevisiae rad52 mutant growth inhibition, stronger effect = higher value
In short: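 Read-out: growth inhibition versus vehicle-treated controls. Cells were a DNA repair-deficient yeast strain treated with compounds.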

[2] = NCI Yeast Anticancer Drug Screen. Data for the wt1 strain (AID 149);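 further: 0% = growth of vehicle-treated wt1 cultures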; conditions: S. cerevisiae wt1 strain (SPY 50644) growth inhibition, stronger effect = higher value
In short: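 Vehicle-normalised growth inhibition; strain wt1; compound exposure.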

[3] = NCI Yeast Anticancer Drug Screen. Data for the rad50EPP+ strain (AID 151);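 further: 0% = growth of vehicle-treated control cultures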; conditions: S. cerevisiae rad50 mutant strain, stronger effect = higher value
In short: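 Growth inhibition read against vehicle controls in rad50EPP+ yeast, a strain altered in DNA damage repair, after compound exposure.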

[4] = NCI Yeast Anticancer Drug Screen. Data for the mgt1 strain (AID 153); conditions: S. cerevisiae mgt1 mutant growth inhibition, stronger effect = higher value
In short: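 mgt1 yeast grown with test compound; read-out is growth inhibition versus vehicle-treated cultures.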

[5] = NCI Yeast Anticancer Drug Screen. Data for the rad50 strain (AID 155);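 further: 0% = growth of vehicle-only cultures of the same strain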; conditions: S. cerevisiae rad50 strain growth inhibition, stronger effect = higher value
In short: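 A DNA repair-deficient yeast mutant serves as the test organism; compound-induced growth inhibition is calculated against vehicle-treated cells.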

[6] = NCI Yeast Anticancer Drug Screen. Data for the mec2-1 strain (AID 157); conditions: S. cerevisiae mec2-1 strain, stronger effect = higher value
In short: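 Yeast mec2-1 mutant treated with compound. Readout: growth inhibition vs vehicle controls.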

[7] = NCI Yeast Anticancer Drug Screen. Data for the rad14 strain (AID 159);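 further: 0% = growth of vehicle-treated control cultures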; conditions: S. cerevisiae rad14 strain growth inhibition, stronger effect = higher value
In short: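 Vehicle-treated cultures served as the baseline for growth inhibition of a DNA repair-mutant yeast strain exposed to each compound.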

[8] = NCI Yeast Anticancer Drug Screen. Data for the sgs1 mgt1 strain (AID 161);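 further: 0% = growth of cultures given vehicle only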; conditions: S. cerevisiae sgs1 mgt1 strain, stronger effect = higher value
In short: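 Test agents were incubated with a DNA-repair-mutant yeast strain. Growth was then read and compared against vehicle-treated controls.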

[9] = NCI Yeast Anticancer Drug Screen. Data for the CLN2oe strain (AID 163);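 further: 0% = growth of vehicle-only control cultures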; conditions: S. cerevisiae CLN2oe strain, stronger effect = higher value
In short: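 Read-out: yeast growth inhibition, expressed relative to vehicle-only controls. The strain bears an engineered cell-cycle alteration.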

[10] = NCI Yeast Anticancer Drug Screen. Data for the cln2 rad14 strain (AID 165);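 further: 0% = growth equal to vehicle treated cultures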; conditions: S. cerevisiae cln2 rad14 strain, stronger effect = higher value
In short: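 cln2 rad14 yeast strain; compound exposure; growth inhibition read vs vehicle controls.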

[11] = NCI Yeast Anticancer Drug Screen. Data for the bub3 strain (AID 167); conditions: S. cerevisiae bub3 mutant strain, stronger effect = higher value
In short: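 Inhibition values come from growth of compound-treated mutant yeast normalised to vehicle-treated controls.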

[12] = NCI Yeast Anticancer Drug Screen. Data for the wt2 strain (AID 169);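 further: 0% = growth of vehicle-treated yeast cultures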; conditions: S. cerevisiae wt2 strain growth inhibition, stronger effect = higher value
In short: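 Read-out: growth inhibition versus vehicle-treated control cultures after compound exposure of the yeast strain.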

[13] = NCI Yeast Anticancer Drug Screen. Data for the mlh1 strain (AID 171);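 further: 0% = growth of vehicle-treated control cultures of the same strain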; conditions: S. cerevisiae mlh1 strain growth inhibition, stronger effect = higher value
In short: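 Read-out: growth inhibition versus vehicle controls. Strain: engineered yeast with a defined DNA repair or cell cycle defect, compound-treated.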

[14] = NCI Yeast Anticancer Drug Screen. Data for the sgs1 strain (AID 173);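 further: 0% = growth of vehicle-only control cultures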; conditions: S. cerevisiae sgs1 mutant, stronger effect = higher value
In short: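 Read-out: yeast growth inhibition relative to vehicle controls, following compound exposure of a strain with a defined DNA repair/cell cycle alteration.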

[15] = NCI Yeast Anticancer Drug Screen. Data for the mlh1 rad18 strain (AID 175); conditions: S. cerevisiae mlh1 rad18 strain growth inhibition, stronger effect = higher value
In short: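 Yeast w/ defined DNA-repair lesions; compound exposure; growth vs vehicle controls → % inhibition.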

[16] = NCI Yeast Anticancer Drug Screen. Data for the rad18 strain (AID 177); conditions: S. cerevisiae rad18 mutant growth inhibition, stronger effect = higher value
In short: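 Readout: growth inhibition vs vehicle controls. Cells: genetically altered yeast strain, DNA repair defect.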

[17] = at 5.0 µM (retest, dose inferred, filed as 0.5)
[18] = at 50.0 µM (retest, dose inferred, filed as 5.0)

Measured: growth inhibition

COC(C(O)CO)C(O)C(O)C(=O)NNc1ccccc1 (stereo not drawn)
inactive: [1]; at 1.2 µM 12% | [1]; at 3.7 µM 23% | [1]; at 11.0 µM 45% | [1]; at 33.0 µM 61% | [2]; at 1.2 µM 1% | [2]; at 3.7 µM 5% | [2]; at 11.0 µM 29% | [2]; at 33.0 µM 36% | [2]; at 100.0 µM 66% | [3]; at 1.2 µM 15% | [3]; at 3.7 µM 29% | [3]; at 11.0 µM 37% | [3]; at 33.0 µM 41% | [3]; at 100.0 µM 68% | [4]; at 1.2 µM -1% | [4]; at 3.7 µM 11% | [4]; at 11.0 µM 29% | [4]; at 33.0 µM 26% | [5]; at 1.2 µM 35% | [5]; at 3.7 µM 41% | [5]; [17] 9% | [5]; at 11.0 µM 68% | [6]; at 1.2 µM 0% | [6]; at 3.7 µM 4% | [6]; [17] 7% | [6]; at 11.0 µM 40% | [6]; at 33.0 µM 31% | [6]; at 50.0 µM 54.4% | [7]; at 1.2 µM 6% | [7]; at 3.7 µM 9% | [7]; at 11.0 µM 19% | [7]; at 33.0 µM 21% | [8]; [17] 15% | [9]; at 1.2 µM 8% | [9]; at 3.7 µM 7% | [9]; at 11.0 µM 57% | [9]; at 33.0 µM 62% | [10]; [17] 5% | [10]; [18] 68% | [11]; at 1.2 µM -1% | [11]; at 3.7 µM 1% | [11]; [17] 23% | [11]; at 11.0 µM 26% | [11]; at 33.0 µM 34% | [12]; at 1.2 µM -4% | [12]; at 3.7 µM 22% | [12]; at 11.0 µM 22% | [12]; at 33.0 µM 9% | [13]; at 1.2 µM 2% | [13]; at 3.7 µM 9% | [13]; at 11.0 µM 44% | [13]; at 33.0 µM 61% | [14]; at 1.2 µM -11% | [14]; at 3.7 µM 34% | [14]; at 11.0 µM 47% | [14]; at 33.0 µM 68% | [15]; [17] 28% | [16]; at 1.2 µM 17% | [16]; at 3.7 µM 49%
active: [1]; at 100.0 µM 93% | [4]; at 100.0 µM 94% | [5]; at 33.0 µM 79% | [5]; [18] 71% | [5]; at 50.0 µM 96.1% | [5]; at 100.0 µM 96% | [6]; [18] 76% | [6]; at 100.0 µM 94% | [7]; at 100.0 µM 84% | [8]; [18] 80% | [8]; at 50.0 µM 94.7% | [9]; at 100.0 µM 97% | [10]; at 50.0 µM 89% | [11]; [18] 97% | [11]; at 50.0 µM 96.1% | [11]; at 100.0 µM 93% | [12]; at 100.0 µM 86% | [13]; at 100.0 µM 97% | [14]; at 100.0 µM 97% | [15]; [18] 96% | [15]; at 50.0 µM 94.5% | [16]; at 11.0 µM 79% | [16]; at 33.0 µM 78% | [16]; at 100.0 µM 97%
